# About 5,300 (4.4%) of roughly 120,000 compounds were called active. Roughly 22% stayed inconclusive and do not appear here. The sample holds actives, similar compounds and a random draw of the others, so the mix is not that of the screen. Unmarked numbers belong to inactive results. Calls follow the shape of the dose curve; as a rule, active = well fitted inhibition curve with a large enough effect; inconclusive = small, poorly fitted or top-dose-only effect; inactive = no such curve, though single readings can be large or run the other way.
# Assay: qHTS Primary assay for Inhibitors of Plasmodium falciparum Dd2 growth in vitro; also: nearly all actives have a fitted effect of over 65% in size;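 as to activity, negative = inhibition: plate controls were DMSO vehicle for no effect and reference drug for full effect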
# Settings: P. falciparum Dd2 growth, SYBR Green, 72 h; series mostly up to 28.9 µM; activity, negative = inhibition: at the top concentration
# Summary of the method: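 Infected erythrocytes (Dd2, 0.3% parasitemia, 2.5% hematocrit final) are added to compound in RPMI-1640/Albumax II medium, grown 72 h at 37C in low oxygen, then lysed with saponin/Triton-X containing SYBR Green and read by fluorescence.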
# Potency is read from the fitted curve at half-maximal effect.
Structure (SMILES),"activity, negative = inhibition",Potency,outcome
COCc1nncn1C1CCN(C(=O)c2ccccc2F)CC1,-7.03%,,
COc1cccc(-c2n[nH]c3c2C(c2cccc(O)c2)N(C)C3=O)c1 (stereo not drawn),-21.5%,,
N#Cc1ccc(CC(=O)N2CC(CNc3cccnc3)C3(C2)CN(c2ccccc2)C3)cc1 (stereo not drawn),-11.1% [at 44.1 µM],,
CC(=O)N1CCN(Cc2cc(F)ccc2Cl)CC(O)C1 (stereo not drawn),19.5%,,
COc1ccc(Nc2ccc3c(n2)CN(Cc2ccccc2C)C(=O)CO3)cn1,-2.87% [at 44.1 µM],,
CCOC(=O)c1c(C)[nH]c(C)c1S(=O)(=O)N1CCC(C(=O)Nc2ccc(C)c(Cl)c2)CC1,6.26%,,
CNC(=O)[C@H]1C[C@H](Oc2ccccc2)CN1C(=O)c1ccccc1,-11%,,
CCOc1ccccc1CNC(=O)C1CCCN(S(=O)(=O)c2ccc3c(ccn3C)c2)C1 (stereo not drawn),,,inactive
CN1CCCN(S(=O)(=O)c2cccs2)c2ccccc21,-16.5%,,
O=c1n(CC2CC2)nc2n1CCC(NS(=O)(=O)Cc1ccccc1)CC2 (stereo not drawn),5.73%,,
CN1C(=O)c2[nH]nc(-c3ccc(F)cc3)c2C1c1ccccn1 (stereo not drawn),18.1%,,
COc1ccc(S(=O)(=O)c2cn(C)c3cc(N4CCCCC4)c(F)cc3c2=O)cc1,,8.91 µM (active),
CC1=C[C@@H](CC#N)[C@H](C(C)C)C[C@H]1CC(=O)N1CCN(C)CC1,-5.72% [at 44.1 µM],,
O=C1CO[C@H]2CN(C3CCOCC3)C[C@H]2N1c1ccccc1,-6.35% [at 44.1 µM],,
COc1ccc(N2C(=O)CSC23CCN(C(=O)c2ccc(C)cc2)CC3)cc1,-11.5%,,
O=C(c1ccccn1)N1CCC(N(C(=O)NCCc2ccccc2)C2CCOCC2)CC1,-16%,,
CCOC(=O)c1scc(-c2ccc(C)cc2)c1S(=O)(=O)Nc1cc(C)ccc1C,,,inactive
Cn1cc(-c2ccccc2)cc1C(=O)NCc1ccc(N2CCOCC2)cc1,,,inactive
Cc1nc2ncccn2c1C(=O)N[C@@H]1CCOC[C@H]1Oc1ccccn1,-3.97%,,
Cc1nn2c(c1-c1ccccc1-c1ccccc1)N(CC1CC1)CCC2,,0.316 µM (active),
CN1C(=O)c2cccn2CC1C(=O)NC1CCN(Cc2ccccc2)CC1 (stereo not drawn),,,inactive
COc1ccc(-c2cnc3n2CC(C(=O)NCCCN2CCCC2=O)CC3)cc1 (stereo not drawn),-11.1%,,
N#Cc1ccc(C(=O)N[C@@H](Cc2ccccc2)C(=O)N2CCCOCCNC(=O)CC2)cc1,-20.6%,,
COc1ccccc1OCCNC(=O)c1cn2ccnc(-c3ccc(C)cc3)c2n1,1.02%,,

Structure (SMILES),"activity, negative = inhibition",Potency,outcome
O=C1CC2CCN(Cc3cccnc3)CC2CCN1 (stereo not drawn),9.65% [at 44.1 µM],,
CCC(=O)N1CCc2c(sc3ncnc(NCc4cccnc4)c23)C1,-11.2%,,
CN(C)c1ccc2ncc(Nc3ccccc3F)n2n1,-14.7% [at 44.1 µM],,
Cc1ccccc1NC1CCn2c(nc(C)c2C(=O)Nc2ccc(F)cc2)C1 (stereo not drawn),-18.3% [at 44.1 µM],,
COC(=O)c1cnn(-c2ccc(C(=O)Nc3ccc(OC(F)(F)F)cc3)cc2)c1N,,1.58 µM (active),
O=C1Nc2ccccc2CC12CCN2Cc1cncs1 (stereo not drawn),-13% [at 44.1 µM],,
CC(=O)N1CC2(CCN(C(=O)CCC(=O)O)CC2)Cc2ccccc21,-0.797%,,
Cc1nc(SCC(=O)N2CCN(c3ccccc3)CC2)[nH]c(=O)c1C,2.9%,,
N#Cc1ccc(CN2CCC3(Cc4ccccc4NC3=O)C2)cc1 (stereo not drawn),-4.96% [at 44.1 µM],,
O=C(CCCc1ccccc1)N1CCCC(c2nc(C3CCOCC3)no2)C1 (stereo not drawn),-17.4%,,
CCn1ncc(N2CCC(NC(=O)CCOC)CC2)cc1=O,14.1%,,
Cc1c(Cl)cccc1NC(=O)C1CCCN(c2ncnc3onc(C)c23)C1 (stereo not drawn),-4.54%,,
Cc1cc(C[C@@H]2COC[C@@H]2NC(=O)c2ccc3nc(C)[nH]c3c2)on1,-2.41%,,
COc1ccc2c(CNCCc3ccccc3C)c(C(=O)O)n(Cc3ccccc3C)c2c1,54.4% [at 5.79 µM],,
COc1ccc(C(=O)N2CCc3nc(C(C)C)nc(-c4ccc(Cl)cc4)c3CC2)cc1,,11.2 µM (active),
CCN1c2cc(C(=O)NCc3ccc(OC)cc3OC)ccc2C(=O)N2CCCCCC21 (stereo not drawn),,4.47 µM (active),
C=CCCC(CN1CCCC1)Oc1cncc(C(=O)N2CCCC2)n1 (stereo not drawn),,7.94 µM (active),
O=C(Cn1nc2c(cc1=O)CCCC2)NC1CCN(C(=O)c2cc3ccccc3[nH]2)CC1,-22.6%,,
CCS(=O)(=O)N1CCCN(C(=O)C2CC2)C(c2ccccc2)CC(=O)NCC1 (stereo not drawn),2.09%,,
Cc1ccc(NC(=O)N2CCc3[nH]c4ccc(F)cc4c3C2)cc1,-6.6%,,
CCOc1cc(C2C(C(=O)Nc3ccc(OC)cc3)=C(C)Nc3nc(SC)nn32)ccc1O (stereo not drawn),7.6%,,
CNC(=O)[C@@H]1CN(C(=O)c2ccco2)C[C@H]1COC,7.02%,,
CC1=C[C@@H](CN2CCCC2)[C@H](C(C)C)C[C@H]1Cc1nnc(-c2ccc([N+](=O)[O-])cc2)o1,,1.78 µM (active),
Cc1nn(-c2ccccc2)c(C)c1CN1CCCC12Cc1ccccc1CNC2=O (stereo not drawn),,2.24 µM (active),
